Giardia FBPA inh: Giardia lamblia aldolase inhibition; Potency, µM (titrated, usually from 59.6 µM), most hits filed as inhibitors; actives 0.71% (n = 290,000); A8B2U2; AID 2451; purified Giardia FBPA; note: nearly all actives have a fitted effect of over 55% in size
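Giardia FBPA (40 nM reagent) was preincubated 10 min at RT with compound (up to 57.5 uM final), then substrate plus GAPDH/TPI/NAD/arsenate coupling system with diaphorase/resazurin was added; resorufin fluorescence (525/598 nm) was read after 20 min.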
Shiga inhibitor: Shiga toxin inhibition; Vero cells, Shiga toxin protein synthesis inhibition reporter; inhibition, % at 38.7 µM; actives 9.2% (n = 290,000); AID 2315; in the data active = inhibition mostly above about 28%, no sharp cut-off; inactive = mostly below about 43%
RE007 growth inh: less growth of the S. pombe RE007 Vpr strain. S. pombe RE007 Vpr strain, BacTiter-Glo ATP luminescence, 24 h. Potency, µM (titrated, usually from 92.2 µM), hits mostly inhibitors. actives 0.21% (n = 360,000); active = well fitted falling curve with a large enough effect; inconclusive = small, poorly fitted or top-dose-only effect; inactive = no such curve, though single readings can be large or run the other way; note: nearly all actives have a fitted effect of over 50% in size
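Fission yeast strain RE007, carrying one chromosomally integrated HIV-1 vpr copy, was seeded at OD 0.01 in PMG+AL medium with 23 nL pinned compound. After 24 h at 30 °C and 99% humidity, viability was read by BacTiter-Glo luminescence.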
CHX counter: affects cycloheximide protein synthesis inhibition readout, counter-screen | max response, % | cell reporter, cycloheximide protein synthesis inhibition counterscreen | actives 12% (n = 300,000); in the data active = max response mostly above about 13%, no sharp cut-off; inactive = mostly below about 14%; note: read at 38.3 µM for the half of the compounds with a filed dose
LmPK inhibitor: LmPK (Leishmania mexicana) enzyme inhibition | Q27686 | purified LmPK, Kinase-Glo ATP luminescence, 1 h | Potency, µM (highest dose often 57.5 µM), most hits filed as inhibitors | actives 0.37% (n = 290,000)
Target sequence (Q27686 whole entry, looked up): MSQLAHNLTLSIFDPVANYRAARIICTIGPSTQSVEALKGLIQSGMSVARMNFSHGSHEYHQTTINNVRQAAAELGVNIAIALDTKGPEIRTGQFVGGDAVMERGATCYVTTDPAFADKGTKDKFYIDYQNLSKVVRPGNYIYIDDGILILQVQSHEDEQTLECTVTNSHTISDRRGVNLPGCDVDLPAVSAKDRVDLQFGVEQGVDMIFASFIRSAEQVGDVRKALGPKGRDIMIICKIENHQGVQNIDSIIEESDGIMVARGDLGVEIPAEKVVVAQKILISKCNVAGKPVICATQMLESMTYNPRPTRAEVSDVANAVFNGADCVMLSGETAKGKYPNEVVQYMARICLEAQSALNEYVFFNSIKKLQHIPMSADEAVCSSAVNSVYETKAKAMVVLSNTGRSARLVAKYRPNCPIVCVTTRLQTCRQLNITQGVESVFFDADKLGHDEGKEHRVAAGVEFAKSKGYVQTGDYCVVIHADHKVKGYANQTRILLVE
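Purified LmPK (0.1 nM) with 0.5 mM PEP and 0.1 mM ADP in imidazole buffer pH 7.2 with MgCl2/KCl, 1 h at room temperature. ATP formed was read by luciferase luminescence and normalized to no-enzyme and uninhibited controls.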
Tb PYK inh: T. brucei pyruvate kinase inhibition; Q57TT1; TbPYK enzyme, Kinase-Glo Plus ATP luminescence, 45 min; Potency, µM (titrated, usually from 76.8 µM), most hits filed as inhibitors; actives 0.12% (n = 410,000); AID 624173; note: nearly all actives have a fitted effect of over 50% in size
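In this concentration-response screen, enzyme-free wells defined baseline while DMSO plates tracked drift. Each reaction combined TbPYK, substrate, compound and 130 uM ADP for 45 min at room temperature. Kinase-Glo Plus luminescence gave the signal.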
Numbers stand for hits; - = inactive; ? = inconclusive; . = no result given; + = active, no number. The entries come from a sample that favours hits as a whole. Unless noted, calls come from the whole dose curve; as a rule, active = well fitted curve in the direction sought with a large enough effect; inconclusive = small, poorly fitted or top-dose-only effect, or another doubt; inactive = no such curve, though single readings can be large; an effect the other way counts as inactive or inconclusive.

SMILES | Giardia FBPA inh | Shiga inhibitor | RE007 growth inh | CHX counter | LmPK inhibitor | Tb PYK inh
COc1ccc(-c2nc3c4ccccc4ccn3c2C=O)cc1 | - | - | - | - | - | -
Oc1ccc(Nc2nc(-c3ccccc3F)nc3ccccc23)cc1 | - | - | - | - | - | -
Cc1cc(Cl)c2oc(C(=O)N3CCOCC3)c(C)c2c1 | . | . | - | . | . | -
COc1ccc(CNc2ncccc2[N+](=O)[O-])cc1 | - | 52 | - | 26 | - | -
CN(CC(=O)Nc1ccccn1)S(=O)(=O)c1ccc(Cl)cc1 | - | - | - | - | - | -
Cc1noc(C)c1S(=O)(=O)N(C)C[C@H]1Oc2ccc(NC(=O)CCC(F)(F)F)cc2C(=O)N([C@H](C)CO)C[C@@H]1C | . | . | - | . | . | -
CCOCCCNC(=S)Nc1ccc(Br)cc1Cl | - | - | - | 12 | - | -
O=C(c1cc([N+](=O)[O-])cc([N+](=O)[O-])c1)N1CCCc2ccccc21 | - | - | - | - | - | -
CCOC(=O)c1ccc(NC(=O)C(CC)CC)cc1 | - | 71 | - | 30 | - | -
CC(C)Cn1c(CN2CCN(c3cccc(Cl)c3)CC2)nc2c1c(=O)[nH]c(=O)n2C | . | . | . | . | . | -
O=C(NC(Cc1ccc(O)cc1)C(=O)O)c1ccc2c(c1)OCO2 (centres undefined) | . | . | - | . | . | -
O=C(O)c1cccc(Cn2c(Cl)c(/C=N/NC(=O)c3ccccc3O)sc2=O)c1 | - | - | - | 17 | - | -
Cn1cc(CC(=O)NCc2ccc(F)cc2)c2ccccc21 | - | - | - | 12 | - | -
NCCc1ccccn1 | - | - | . | - | . | .
CN(C)c1ccc2c(c1)N=C(c1ccco1)OP2(=S)N1CCOCC1 (centres undefined) | - | 77 | ? | 31 | - | ?
C(=C1c2ccccc2-c2ccccc21)c1ccccn1 | . | . | - | . | . | -
NC(=O)c1ccc[n+]([C@H]2O[C@@H](COP(=O)([O-])OP(=O)(O)OC[C@H]3O[C@@H](n4cnc5c(N)ncnc54)[C@H](O)[C@@H]3O)[C@H](O)[C@@H]2O)c1 | . | . | 5.01µM | . | . | -
Cc1ccc(NC(=O)CCNC(=O)c2ccc(Cl)cc2)nc1 | - | 73.6 | - | 40.9 | - | -
COc1ccc(OCc2cc(C(=O)NC(C)Cc3cccnc3)no2)c(Cl)c1 (centres undefined) | . | - | - | 27 | - | -
COCCCn1c(C23CC4CC(CC(C4)C2)C3)n[nH]c1=S | - | - | - | - | - | ?
O=C(OCc1nc2ccccc2s1)c1ccc(Br)s1 | . | - | - | 24.6 | - | -
CCOc1cc(/C=N/NC(=O)c2cccnc2)ccc1OCc1ccc(C(=O)OC)o1 | - | - | - | - | - | -
CCOc1ccc(CCNC(=O)c2nnc(CS(=O)(=O)c3ccccc3)o2)cc1OCC | - | - | - | - | - | -
CN(C)C(=O)CSc1nnc(C23CC4CC(CC(C4)C2)C3)o1 | - | - | - | 15 | - | -
COc1ccc(NC(=O)CSc2ccccn2)c([N+](=O)[O-])c1 | - | 102 | - | 37 | - | -
SMILES | Giardia FBPA inh | Shiga inhibitor | RE007 growth inh | CHX counter | LmPK inhibitor | Tb PYK inh
CCN(C(=O)/C=C/c1ccc(OC)cc1)C1CCCCC1 | - | - | - | 11.8 | - | -
Cc1cc(C(=O)N/N=C2\CC(=O)c3ccccc32)c(C)n1-c1ccccc1 | - | 65 | - | 35 | - | -
N/C(=N\N=C\c1cccc(O)c1)c1nonc1N | - | 59.3 | - | 30.8 | 11.2µM | ?
CC(=O)n1nc(-c2ccc(Cl)cc2)nc1NCc1ccco1 | - | 49.8 | - | 31.2 | - | -
O=C(OCc1cc([N+](=O)[O-])cc2c1OCOC2)c1cccnc1SC(F)F | . | . | - | . | . | -
CSc1ccc(/C=C/c2ccc3cccc(O)c3n2)cc1 | - | 115 | - | 44 | ? | -
FC(F)(F)c1ccccc1/C=N/Nc1ccccn1 | - | 58.7 | - | 25.3 | - | -
O=C(CNC(=O)c1ccco1)Nc1ccc(OC(F)F)cc1 | - | - | - | - | - | -
Cc1cccc(C(=O)NCCc2nc3ccccc3n2CCC(C)C)c1 | . | . | . | . | . | -
C[n+]1ccccc1/C=C/c1ccc2ncccc2c1 | - | 40 | - | 27 | - | -
Cc1ccc(C(=O)c2sc(Nc3ccccc3)c(S(=O)(=O)c3ccccc3)c2N)c(C)c1 | . | . | . | . | . | -
Clc1ccc(OCC#CCN2CCCCCC2)cc1 | - | 46.9 | - | - | - | -
Nc1ccc2c(c1)sc1ccccc12 | - | 82 | - | 58 | - | -
CN1CCSc2ccc(C(=O)NCc3cccc(F)c3)cc21 | - | - | - | 13 | - | -
CC(C)n1c(NCc2cc(Cl)ccc2O)nc2ccccc21 | - | - | - | - | - | -
C[C@H](CO)N1C[C@H](C)[C@@H](CN(C)S(=O)(=O)c2ccccc2C#N)OCc2cn(nn2)CCCC1=O | . | . | - | . | . | -
C/C(=C\C(=O)c1ccccc1)NNC(=O)c1ccc(Cl)cc1 | - | . | - | 22 | - | -
COc1cc(Cl)c(C)cc1NC(=O)CSCc1nc(-c2ccc(OC)c(OC)c2)no1 | . | . | . | . | . | -
CCOc1ccc(C(=O)NCc2ccccc2OC)cc1 | - | + | - | - | - | -
CCCCN(CC)C(=O)CSc1nc2c(sc3ccccc32)c(=O)n1CCc1ccccc1 | . | . | . | . | . | -
CCNc1ccc2c(Cl)cc(=O)oc2c1 | - | - | - | 19 | - | -
Cc1c(C)n(CCc2ccccc2)c2ncnc(NCCCO)c12 | - | 102 | - | 48 | - | -
COc1ccc(N2CCN(C(=O)CCn3c(=O)[nH]c4cc(OC)c(OC)cc4c3=O)CC2)cc1 | . | . | . | . | . | -
COc1ccc(S(=O)(=O)/N=C2\C=C(Nc3ccc(O)cc3)C(=O)c3ccccc32)cc1 | ? | - | - | - | - | -
O/N=C\c1cnc(N2CCN(c3ccccc3)CC2)s1 | - | 68 | - | 42 | - | -
SMILES | Giardia FBPA inh | Shiga inhibitor | RE007 growth inh | CHX counter | LmPK inhibitor | Tb PYK inh
Cc1ccc(CNC(=O)/C=C/c2ccc(S(=O)(=O)NCc3ccco3)cc2)cc1 | - | 40 | - | 21 | - | -
COc1ccc(NC(=O)CSc2ccc(C)cc2)cc1 | - | 81 | - | 33 | - | -
CCCCCC1Nc2cc(C(F)(F)F)c(S(N)(=O)=O)cc2S(=O)(=O)N1 (centres undefined) | . | . | . | . | . | -
C/C(=N/O)c1cccc(N2Cc3ccccc3C2)c1 | - | 50.7 | - | 17.9 | - | -
CCOC(=O)Nc1nc(-c2ccc(F)cc2F)cs1 | - | 12 | - | 55 | - | -
Cc1[nH][nH]c(=O)c1N=Nc1ccccc1Cl | - | 56 | - | 22 | - | -
CN(C)c1ccc(C(=O)c2ccc(N(C)C)cc2)cc1 | - | - | - | 17.4 | - | -
COc1ccccc1NC(=O)Nc1cccnc1 | - | - | ? | - | - | -

Bioassay records as filed in PubChem BioAssay.
